# The list is not random: actives were taken first. Their share in the collection is about 22%.
# LmPK inhibitor – qHTS Assay for Inhibitors of Leishmania Mexicana Pyruvate Kinase (LmPK) | Q27686 | actives 0.37% (n = 290,000) | Potency, µM (highest dose often 57.5 µM), inactives show at the top dose activity change, negative = inhibition, hits mostly inhibitors | purified LmPK, Kinase-Glo ATP luminescence, 1 h; note: potency is the fitted concentration of half-maximal effect; % is set by controls: 0 for no effect and ±100 for the full control effect
# Target sequence (Q27686 whole entry, looked up): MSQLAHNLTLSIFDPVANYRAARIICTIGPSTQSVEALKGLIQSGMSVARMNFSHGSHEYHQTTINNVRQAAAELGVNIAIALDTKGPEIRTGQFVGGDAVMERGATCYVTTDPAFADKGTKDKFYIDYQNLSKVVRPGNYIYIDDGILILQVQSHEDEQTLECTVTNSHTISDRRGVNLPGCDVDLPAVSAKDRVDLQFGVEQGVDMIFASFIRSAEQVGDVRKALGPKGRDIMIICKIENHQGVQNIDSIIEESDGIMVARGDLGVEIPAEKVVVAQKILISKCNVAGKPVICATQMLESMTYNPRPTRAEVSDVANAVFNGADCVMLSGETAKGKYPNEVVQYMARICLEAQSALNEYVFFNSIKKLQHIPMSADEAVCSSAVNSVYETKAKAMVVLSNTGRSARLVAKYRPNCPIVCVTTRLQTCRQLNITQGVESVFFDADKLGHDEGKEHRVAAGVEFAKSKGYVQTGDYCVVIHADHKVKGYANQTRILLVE
#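 Pyruvate kinase activity monitored as ATP production (luciferase luminescence). Conditions: 0.1 nM enzyme, 0.5 mM PEP, 0.1 mM ADP, 1 h, RT; normalized against uninhibited and no-enzyme wells.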
# Cycloheximide cs – Cycloheximide Counterscreen for Small Molecule Inhibitors of Shiga Toxin. cell reporter, cycloheximide protein synthesis inhibition counterscreen. max response, %. actives 12% (n = 300,000). AID 2314, 2010; in the data active = max response mostly above about 13%, no sharp cut-off; inactive = mostly below about 14%; note: read at 38.3 µM for the half of the compounds with a filed dose; 0% is about no effect
# Pf growth 96h – Primary qHTS for delayed death inhibitors of the malarial parasite plastid, 96 hour incubation; P. falciparum luciferase reporter growth, 96 h; Potency, µM (highest dose often 28.7 µM), for the others: at the highest dose activity change, negative = inhibition, actives largely listed as inhibitors; actives 6.9% (n = 320,000); AID 504834, 2011; note: potency is the fitted concentration of half-maximal effect; % is set by controls: 0 for no effect and ±100 for the full control effect
#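 Cell-based qHTS: luciferase-tagged P. falciparum in erythrocytes (2% hematocrit, 0.05% parasitemia final) incubated with compounds for 96 hours, 37 C, 5% CO2; luciferase detection reagent then added and luminescence measured.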
# Shiga toxin inh – A qHTS for Small Molecule Inhibitors of Shiga Toxin; inhibition, % at 38.7 µM; Vero cells, Shiga toxin protein synthesis inhibition reporter; actives 9.2% (n = 290,000); in the data active = inhibition mostly above about 28%, no sharp cut-off; inactive = mostly below about 43%; note: 0% is about no effect
# Pf growth 48h – Primary qHTS for delayed death inhibitors of the malarial parasite plastid, 48 hour incubation; P. falciparum luciferase growth in erythrocytes, 48 h; Potency, µM (titrated, usually from 28.7 µM), inactives show at the highest dose activity change, negative = inhibition, hits mostly inhibitors; actives 5.9% (n = 310,000); AID 504832, 2011; note: potency is the fitted concentration of half-maximal effect; % is set by controls: 0 for no effect and ±100 for the full control effect
#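 A one-generation exposure of luciferase-tagged malaria parasites in RPMI 1640/Albumax erythrocyte culture, 37 C and 5% CO2. Inhibition is inferred from decreased luminescence after adding detection reagent.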
# Active calls of the source: *; i = inactive; ? = inconclusive; · = not tested or not shown; + = active, no number; [ ] = remark or other dose. Unless noted, calls come from the whole dose curve; as a rule, active = well fitted inhibition curve with a large enough effect; inconclusive = small, poorly fitted or top-dose-only effect, or another doubt; inactive = no such curve, though single readings can be large or run the other way.
SMILES,LmPK inhibitor,Cycloheximide cs,Pf growth 96h,Shiga toxin inh,Pf growth 48h
Cc1ccc(-c2nc(CS(=O)CC(=O)NCCCN3CCN(Cc4ccccc4)CC3)c(C)o2)cc1 (stereo not given),8%,10,6.6µM*,-4,?
CCn1c(CNC(=O)C2CCCCC2)cc2ccccc21,1%,1,9.3µM*,20,6%
CCOc1ccc(C(C(=O)NC2CCCCC2)N(C(=O)c2ccco2)c2ccc(-n3cnnn3)c(C)c2)cc1 (stereo not given),5%,-4,89%,-3,?
COc1ccc(S(=O)(=O)NNc2nc(C)cc(C)n2)cc1Br,·,·,10%,·,2%
Cc1cccc(NC(=O)C(C)C(=O)c2ccccc2)c1 (stereo not given),-11%,-1,56%,-7,?
COc1ccc(/C=N/NC(=O)Nc2nonc2N)cc1,5%,48*,-23%,75*,98%
Cc1cccc(OCC(=O)Nc2ccc(N3CCCC3)cc2)c1C,1%,-4,28%,20,10µM*
CC1(C)OC(c2ccccc2)=C/C(=C/C=Nc2ccccc2)O1,-4%,16*,?,35*,?
COc1ccc2nc(/N=C/c3cccc(OC)c3O)sc2c1,-18%,26*,6%,26,2%
COC(=O)c1sccc1NC(=S)N(C)C1CCCCC1,-3%,7,?,17,9.3µM*
CCCc1cc(C(=O)NNC(=S)NC(C)c2ccccc2)cs1 (stereo not given),7%,7,?,42,·
N/N=C(/Cc1nc2ccccc2[nH]1)c1ccc([N+](=O)[O-])cc1,-4%,44*,45%,141*,?
CC(=O)Nc1c(O)nc(SCc2ccccc2C#N)[nH]c1=O,-5%,-3,37%,-16,1%
Clc1ccc2c(c1)C1OCCC1C(c1ccco1)N2 (stereo not given),?,26*,-1%[5.75 µM],66*,93%
CC(NC(=O)c1cccs1)C(c1cccs1)N1CCN(c2ccccc2)CC1 (stereo not given),2%,-2,-6%,-6,9.3µM*
N/C(=N\OS(=O)(=O)c1ccccc1)c1cccnc1,-2%,1,155%,-1,11%
COc1ccc(OC)c(NC(=O)CN2C(=O)C(C)N(c3ccc(C)cc3)C2=O)c1 (stereo not given),·,·,?,·,-17%
CNC(=S)N/N=C/c1ccco1,-7%,-2,?,-3,5%
O=C(CSCSCC(=O)Nc1ccc2c(c1)OCO2)Nc1ccc2c(c1)OCO2,7%,6,-19%,26,?
Cc1cc(-c2cccc([N+](=O)[O-])c2)nc2ccc3ccccc3c12,2%,-3,135%,-22,64%
Cc1ccc(S(=O)(=O)Nc2cccc(-c3ccc(N4CCCCCC4)nn3)c2)c(C)c1,-3%,42*,?,88*,51%
CCc1ccc(NC(=O)COc2coc(CN3CCc4ccccc4C3)cc2=O)cc1,·,·,?,·,9.3µM*
COc1ccc(/C(C)=N/NC(=O)c2nc(C)cc(C)n2)cc1,4%,32*,·,50*,66%
O=C(COc1ccc(Cl)cc1)NNC(=O)c1ccccn1,-2%,1,?,-5,5.2µM*
CN(C)c1ccc(-c2c(-c3ccc4c(c3)OCO4)noc2-c2ccsc2)cn1,-6%,28*,-12%,40*,?
SMILES,LmPK inhibitor,Cycloheximide cs,Pf growth 96h,Shiga toxin inh,Pf growth 48h
O=C(NNC(=O)c1cc(-c2ccncc2)nc2ccccc12)Nc1ccc(F)cc1,-7%,-2,45%,-8,?
CCOC(=O)C1CCCN(C(=O)c2ccc(NS(=O)(=O)c3ccc4[nH]c(=O)[nH]c4c3)cc2)C1 (stereo not given),·,·,5.9µM*,·,?
COc1ccccc1C(=O)NC(=S)Nc1ccccc1N1CCCC1,-16%,28*,3.7µM*,31,24%
Cc1ccnc(NC(=O)c2cccc([N+](=O)[O-])c2C)c1,0%,16,121%,51,121%
Cc1sc2nc(SCC(=O)NCCO)n(C)c(=O)c2c1C,-4%,-3,9.3µM*,18,7%
O=C(CSc1nnc2c(n1)[nH]c1ccccc12)OCc1ccccc1,8%,-2,?,-7,15µM*
Cc1cccn2c(=O)c3cc(C(=O)NC4CCS(=O)(=O)C4)n(Cc4ccccc4)c3nc12 (stereo not given),0%,9,-1%,-4,0%
CC(C)C(=O)Nc1ccc(NC(=O)c2cccs2)cn1,-13%,50*,0%,114*,127%
Cc1nc(-c2ccc(Cl)cc2)sc1C1(C)CC(c2cccc(F)c2)=NO1 (stereo not given),0%,28*,65%,52*,77%
C/C(=N\NC(=S)Nc1cccc(C)c1)c1ccccc1,2%,17,5.2µM*,52,?
O=C1NC(=O)C(=Cc2cccc(OCCOc3ccccc3)c2)C(=O)N1,1%,44*,2%,65*,200%
O=C(NCCNC(=O)c1ccc([N+](=O)[O-])cc1)c1ccncc1,4%,1,?,-1,19%
CCOC(=O)c1ccccc1NC(=O)CN(c1ccccc1OCC)S(C)(=O)=O,5%,-3,11%,-6,9.3µM*
O=C(CN1CCN(c2cccc(C(F)(F)F)c2)CC1)N(C1CCCC1)C1CCS(=O)(=O)C1 (stereo not given),·,·,8.3µM*,·,15µM*
CCn1c(=O)n(CC)c2cc(NC(=O)C(C)c3ccccc3)c(Br)cc21 (stereo not given),2%,-2,6%,·,?
CC1(C)CSC(=NCc2ccccc2)N1,1%,-2,-14%,-19,18%
CC(OC(=O)c1cccc(S(=O)(=O)N2CCCC2)c1)C(=O)c1ccccc1 (stereo not given),-7%,-3,31%,-25,18%
CCC(C(=O)O)n1nnc(-c2ccc(-c3ccc(OC)cc3)cc2)n1 (stereo not given),0%,-3,·,6,47%
CCn1cc(C2=NOC(C(=O)O)C2)c(C)n1 (stereo not given),2%,-2,5.9µM*,13,12%
C=C(C)c1ccccc1,·,·,40%,·,16%
Cc1csc(NC(=O)CCCSc2nc3ccccc3s2)n1,7%,14,30%,10,-13%
Cc1ccc(Oc2ncnc3sccc23)cc1,5%,55*,63%,91*,86%
Cc1ccc(S(=O)(=O)NC(N)=NCCc2ccc(Cl)cc2)cc1C,2%,2,-9%,-2,11%
Cc1ccc(NC(=O)CSc2nnc(CNC(=O)c3ccco3)n2C)cc1,·,·,-1%,·,0%
COc1cccc(CNC(=O)CN(c2ccc(C(C)C)cc2)S(=O)(=O)c2c(C)noc2C)c1,4%,-3,30%,-6,-28%
Cc1cccn2c(=O)c3c(nc12)N1CCCCCC1C1(C3)C(=O)N(C)C(=O)N(C)C1=O (stereo not given),5%,-2,2.6µM*,4,?
FC(F)(F)c1cc(C(F)(F)F)c2ccc(N/N=C/c3cccc(Cl)c3)nc2n1,0%,2,5%,-19,-12%
COc1ccc(NC(=O)NNC(=O)C(C)Oc2ccc3ccccc3c2)cc1 (stereo not given),5%,-2,-18%,11,-3%
COc1ccc(-c2cc(C(=O)Nc3cc(C)ccc3O)no2)cc1,0%,14*,3.3µM*,22,-17%
Cc1cc(=O)[nH]c(N/N=C/C(C)c2ccccc2)n1 (stereo not given),1%,10,-5%,2,14%

# Assay outcomes deposited in PubChem BioAssay by National Center for Advancing Translational Sciences (NCATS).
